The test system of one assay is LXRa homodimer (NR concentration 270 nM). Put plainly: PBM binding z-score (relative to random genomic background probes); higher = stronger binding; sequences stand for … in GC…GCGATTGACAGCGTAGAATGAAGG
Put shortly: (§1)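 The probes on custom Agilent 4×180K protein-binding microarrays were double-stranded, with 34-nt variable regions bearing direct-repeat seeds, single-nucleotide variants, half-site ablations and random human genomic background sequences. Incubation lasted 1 h with ligand-free nuclear receptor dimers in PBS pH 7.4, 2% milk, 0.02% Triton X-100, 1 mM DTT, 0.2 mg/mL BSA and 0.4 mg/ml salmon testes DNA. Antibodies against each partner (one per run) detected bound dimers, and fluorescence scans were regression-normalized. Binding z-scores take the random background probes as reference.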
With TCGAGTAGGTTAGGGGCATTCACAATGGCGTCGA, the PBM binding z-score is -0.286.

In turn, TCAAATAGGTAAACAGGTGAAAGTCCGTAAGTTA registered a PBM binding z-score of 0.164.

Regarding CTACCAAGGTGAACAAGGTCGGTGATTACTATTC, the PBM binding z-score is -0.361.

The sequence GCATATAGGTAATACAAGGTGAATGTCCGATTGT showed a PBM binding z-score of 0.343.

In turn, CATCAAAGTTCAAGGTAACGTAACAGAAAGCAGC gave a PBM binding z-score of 3.88.

With ATATGTAGGTTAGCTGGGATCATTCAGACTAGGC, the PBM binding z-score is 0.0491.

Turning to ACTTACGGTTCAACGAGGTTATAGCACGCGTATA, the PBM binding z-score is 1.07.

CCTACTCGGCCAAAGGTCATTGATTCCAATGCTC yielded a PBM binding z-score of 4.99.

CCTAGTTGGTCAGGAGGTGACACACCGGATATGA registered a PBM binding z-score of 0.0506.

For TGACCAAGGTGAAGGTCGTTGATCCCTCTGTAGA, the PBM binding z-score is -0.327.

On to GGAACGAGGGCATACGAGTTGATAGCATGGCGAT, for which the PBM binding z-score is -0.418.

As to TCTATTAGTTGAAGGGCGACCGACGAGTCCGTTT, the PBM binding z-score is 0.292.

Turning to TCTTGTAGATCAAGCAGGTTGAGAAAGCCTGAGT, the PBM binding z-score was -0.471.

In turn, ACAGACAGGTGATGAATGTAACTCAGGCTATCAT returned a PBM binding z-score of 0.164.

On to AGAATGAGGTTACCACAGATCAGGGAAACGCTTG, for which the PBM binding z-score is -0.0372.

Take ACAGACAGGTGAGGAAGGTAACTCAGGCTATCAT: the PBM binding z-score was -0.223.

For the sequence GATACAGGGTCAAGCCCAGAGTACGCGTATTGAT, the PBM binding z-score is -0.0405.

With CCTTACGGGTCAAGGCTATAGCACGGGTGGTACG, the PBM binding z-score is -0.261.

Take CCTAGTTGGTCAGTAGGTCACACACCGGATATGA: the PBM binding z-score was 1.22.

Consider AATCGGAGGACAAAGGTCAGAGCTACGCCAGTGA, for which the PBM binding z-score was determined as 1.79.

CAAACTAGGTCAAGAGGACAAAGTCCGCTTCCCG displayed a PBM binding z-score of 1.1.

In the case of CCTAGCAGGCCAGGGTCATTCAAGCATTTCGCTT, the PBM binding z-score is -0.0917.

In the case of CCTCCTGGGCCAAGGTCATTGATCAGTCAAAGCA, the PBM binding z-score came out at 1.06.

Consider ATCTCTGGGTAAAGTTCAGTGAAAGATCGATAGA, for which the PBM binding z-score is 1.6.

Turning to CTCGAAAGGTTGTGCTCAGGTGAGTATACCAAAC, the PBM binding z-score is -0.192.

Regarding ATCGAAAGGTCGTGAGGTGAGTATTCAGAAAGGC, the PBM binding z-score was -0.0279.

As for AGAATGAGGTTACCAACGATCAGGGAAACGCTTG, the PBM binding z-score was -0.334.

For the sequence TCATCTAGGTAAAAGGTGAAAGTCGGTGTGGTAA, the PBM binding z-score came out at 0.186.

As for TCTAGCAGGCCAGAGGGTCTCTCAAGAGGTACGG, the PBM binding z-score is -0.763.

As for CAAACTAGGTCACCGGAAGGTCACAGTCCGCATG, the PBM binding z-score amounted to 4.03.

In turn, ATCTCTAGGAAAAAGTTCAGTGAATCCCGAGGAT returned a PBM binding z-score of 0.466.

In the case of TCTAGTTGGTTAAAGGTCACACACTCGAAATGCG, the PBM binding z-score worked out at 4.45.

Sequence CGTCGAAGGTCAAGGTCAGTGAAAGAGACTCGAA yielded a PBM binding z-score of 0.585.

For CCGACTGGGGCAAGGTTACCAGAACGCACAGCCA, the PBM binding z-score was -0.288.

Take TCTTGTAGATCAAAGGTGAAGAAAGCCGAAGCCT: the PBM binding z-score was -0.533.

ATATGTAGGTTAGCTGGGGTCATTCGGACTAGGC gave a PBM binding z-score of 3.75.

With TCTCGGAGGACTCGAAGGTCAGAGCTTTCCAGAG, the PBM binding z-score was -0.429.

On to CCGAGTAGGTGATGGGGCATTCAGGCAACGGTGA, for which the PBM binding z-score was -0.529.

For TCGAGTAGGGTAGGGGCATTCAGAATGGCGTCGA, the PBM binding z-score worked out at 0.0875.

Sequence TCATATACGTAAAAGGTGAAAGTCGGTGTGGTAA yielded a PBM binding z-score of 0.215.

In a further assay the test system is LXRb:RXRa (NR concentration 270 nM, RXRa partner concentration 90 nM). The assay is described as above. Put shortly:
as §1
TCGAGTAGGTTAGGGGCATTCACAATGGCGTCGA displayed a PBM binding z-score of 0.973.

Regarding TCAAATAGGTAAACAGGTGAAAGTCCGTAAGTTA, the PBM binding z-score came to 0.968.

On to CTACCAAGGTGAACAAGGTCGGTGATTACTATTC, for which the PBM binding z-score worked out at 0.578.

In the case of GCATATAGGTAATACAAGGTGAATGTCCGATTGT, the PBM binding z-score is 0.292.

CATCAAAGTTCAAGGTAACGTAACAGAAAGCAGC registered a PBM binding z-score of 3.79.

Sequence ATATGTAGGTTAGCTGGGATCATTCAGACTAGGC gave a PBM binding z-score of 0.629.

As for ACTTACGGTTCAACGAGGTTATAGCACGCGTATA, the PBM binding z-score came to 2.64.

Consider CCTACTCGGCCAAAGGTCATTGATTCCAATGCTC, for which the PBM binding z-score was found to be 5.12.

Turning to CCTAGTTGGTCAGGAGGTGACACACCGGATATGA, the PBM binding z-score came to 0.214.

Turning to TGACCAAGGTGAAGGTCGTTGATCCCTCTGTAGA, the PBM binding z-score is 1.57.

Turning to GGAACGAGGGCATACGAGTTGATAGCATGGCGAT, the PBM binding z-score was -0.0696.

As for TCTATTAGTTGAAGGGCGACCGACGAGTCCGTTT, the PBM binding z-score is 0.778.

For TCTTGTAGATCAAGCAGGTTGAGAAAGCCTGAGT, the PBM binding z-score was -0.223.

In turn, ACAGACAGGTGATGAATGTAACTCAGGCTATCAT registered a PBM binding z-score of 0.1.

In turn, AGAATGAGGTTACCACAGATCAGGGAAACGCTTG showed a PBM binding z-score of 3.08.

ACAGACAGGTGAGGAAGGTAACTCAGGCTATCAT: the PBM binding z-score was 0.105.

GATACAGGGTCAAGCCCAGAGTACGCGTATTGAT yielded a PBM binding z-score of 3.88.

In turn, CCTTACGGGTCAAGGCTATAGCACGGGTGGTACG displayed a PBM binding z-score of 2.59.

On to CCTAGTTGGTCAGTAGGTCACACACCGGATATGA, for which the PBM binding z-score stood at 1.64.

Sequence AATCGGAGGACAAAGGTCAGAGCTACGCCAGTGA displayed a PBM binding z-score of 3.53.

As for CAAACTAGGTCAAGAGGACAAAGTCCGCTTCCCG, the PBM binding z-score came out at 1.67.

On to CCTAGCAGGCCAGGGTCATTCAAGCATTTCGCTT, for which the PBM binding z-score was found to be 2.54.

In the case of CCTCCTGGGCCAAGGTCATTGATCAGTCAAAGCA, the PBM binding z-score stood at 2.86.

ATCTCTGGGTAAAGTTCAGTGAAAGATCGATAGA had a PBM binding z-score of 1.39.

Consider CTCGAAAGGTTGTGCTCAGGTGAGTATACCAAAC, for which the PBM binding z-score is 0.714.

Regarding ATCGAAAGGTCGTGAGGTGAGTATTCAGAAAGGC, the PBM binding z-score was determined as 3.34.

For AGAATGAGGTTACCAACGATCAGGGAAACGCTTG, the PBM binding z-score is 2.43.

Sequence TCATCTAGGTAAAAGGTGAAAGTCGGTGTGGTAA registered a PBM binding z-score of 1.97.

For TCTAGCAGGCCAGAGGGTCTCTCAAGAGGTACGG, the PBM binding z-score is -0.66.

For CAAACTAGGTCACCGGAAGGTCACAGTCCGCATG, the PBM binding z-score was 4.77.

Sequence ATCTCTAGGAAAAAGTTCAGTGAATCCCGAGGAT came in with a PBM binding z-score of 0.0384.

For TCTAGTTGGTTAAAGGTCACACACTCGAAATGCG, the PBM binding z-score stood at 5.47.

In the case of CGTCGAAGGTCAAGGTCAGTGAAAGAGACTCGAA, the PBM binding z-score was 4.59.

In the case of CCGACTGGGGCAAGGTTACCAGAACGCACAGCCA, the PBM binding z-score came to 0.501.

Turning to TCTTGTAGATCAAAGGTGAAGAAAGCCGAAGCCT, the PBM binding z-score stood at 0.994.

Regarding ATATGTAGGTTAGCTGGGGTCATTCGGACTAGGC, the PBM binding z-score came to 4.73.

As to TCTCGGAGGACTCGAAGGTCAGAGCTTTCCAGAG, the PBM binding z-score was found to be 0.814.

On to CCGAGTAGGTGATGGGGCATTCAGGCAACGGTGA, for which the PBM binding z-score was -0.326.

TCGAGTAGGGTAGGGGCATTCAGAATGGCGTCGA gave a PBM binding z-score of 1.16.

For the sequence TCATATACGTAAAAGGTGAAAGTCGGTGTGGTAA, the PBM binding z-score stood at 1.7.

The values above are taken from the supplement of paper PMC6555819.
